Source: PubChem BioAssay (EPA / NIEHS)
Results filed as inconclusive are left out. A structure can be active in one record and inactive in another. Active and inactive are the calls of the source. Rule for the calls: active = hit-call score of the fitted dose curve at least 0.9, where 1 is the maximum; inconclusive = response in the unintended direction; inactive = score below 0.9.

Assay: Tanguay_ZF_120hpf_SWIM_legacy: (Legacy) Oregon State University Tanguay Lab 120 Hour Post-fertilization zebrafish Assay for Swim Bladder Malformation (AID 2283654);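 note: swim bladder malformation in each larva scored yes or no under brightfield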
Experimental: Tanguay_ZF_120hpf_legacy is a whole embryo, multiplexed endpoint assay using zebrafish larvae exposed for 120 hours post fertilization on a 96-well plate.Tanguay_ZF_120hpf_SWIM_legacy is one of one assay component(s) measured or calculated from the Tanguay_ZF_120hpf_legacy assay. It is designed to make measurements of zebrafish development as detected with brightfield microscopy of developing zebrafish embryos.Data from the assay component Tanguay_ZF_120hpf_SWIM_legacy was analyzed into 1 assay endpoints. This assay endpoint, Tanguay_ZF_120hpf_SWIM_legacy, was analyzed in the positive analysis fitting direction relative to DMSO as the negative control and baseline of activity. Using a type of morphology reporter, gain-of-signal activity can be used to understand changes in developmentals as they relate to the whole embryo. To generalize the intended target to other relatable targets, this assay endpoint is annotated to the zebrafish development intended target family, where the subfamily is swim bladder morphogenesis.
Zebrafish husbandry: Tropical 5D wild-type adult zebrafish were housed in at an approximate density of 1000 per 100 gallon tank at the Sinnhuber Aquatic Research Laboratory, Oregon State University, Corvallis, OR. Each tank was kept at standard laboratory conditions of 28C on a 14-h light/10-h dark photoperiod in fish water consisting of reverse osmosis water supplemented with a commercially available salt (Instant Ocean). Spawning funnels were placed into the tanks the night prior, and embryos were collected and staged. To increase bioavailability, the chorion was enzymatically removed using pronase (63.6mg/ml, >/= 3.5U/mg, Sigma-Aldrich: P5147) at 4 hours post fertilization (hpf) using a custom automated dechorionator.Chemical exposures: Six hpf dechorionated embryos were placed 1 embryo per well in a 96-well plate prefilled with 90 ul of EM using automated embryo placement systems (AEPS). Ten microliters of each row of dilution plate 2 was added to 2 exposure plates. The final DMSO concentration used was 0.64% (vol/vol). Thirty-two embryos were also exposed to 5uM trimethyltin chloride (positive control). Plates were sealed to prevent evaporation and foil covered to reduce light exposure and kept in a 28C incubator. Embryos were statically exposed until 120 hpf. At 24 hpf, embryos were assessed for photomotor response using a custom photomotor response analysis tool (PRAT) and for developmental toxicity endpoints (MO24: mortality at 24 hpf, DP: developmental progression, SM: spontaneous movement, and NC: notochord distortion). At 120 hpf, locomotor activity was measured using Viewpoint Zebralab and assessed for 18 endpoints. Zebrafish acquisition and analysis program (ZAAP), a custom program designed to inventory, acquire, and manage zebrafish data, was used to collect developmental endpoints as either present or absent (i.e., binary responses were recorded). If mortality occurred for an embryo (at either 24 or 120 hpf), the non-mortality endpoints were not measured.

**Q.** For `S=C([S-])NCCNC(=S)[S-].[Mn+2]`, which outcome is on record?
**A.** inactive

**Q.** Which outcome does the source give for `C#C[C@]1(O)CC[C@H]2[C@@H]3CCC4=CC(=O)CC[C@@H]4[C@H]3CC[C@@]21CC` here?
**A.** inactive

**Q.** With `CCCOC(=O)c1ccc(C(=O)OCCC)nc1` as the compound, how does the AC50 read?
**A.** 1.97 µM (active)

**Q.** Which outcome does the source give for `CSC(=O)c1cccc2nnsc12` here?
**A.** inactive

**Q.** Which outcome does the source give for `CCCN(CCC)C(=O)SCC` here?
**A.** inactive

**Q.** For `c1ccc2[nH]c(-c3cscn3)nc2c1`, which outcome is on record?
**A.** inactive

**Q.** With `CCCCCCC(C)OC(=O)COc1nc(F)c(Cl)c(N)c1Cl` (stereo not given) as the compound, how does the outcome read?
**A.** inactive

**Q.** Which outcome does the source give for `CCCOC(=O)NCCCN(C)C` here?
**A.** inactive

**Q.** For `Oc1ccc(C(c2ccc(O)cc2)C(Cl)(Cl)Cl)cc1`, which AC50 is on record?
**A.** 202 µM (active)

**Q.** With `CCOC(=O)NCCOc1ccc(Oc2ccccc2)cc1` as the compound, how does the outcome read?
**A.** inactive

**Q.** Which outcome does the source give for `CCOC(=O)c1ccc(O)cc1` here?
**A.** inactive

**Q.** For `CCCCC(CC)CN1C(=O)C2C3C=CC(C3)C2C1=O` (stereo not given), which outcome is on record?
**A.** inactive

**Q.** Which outcome does the source give for `N#CSCSc1nc2ccccc2s1` here?
**A.** inactive

**Q.** For `CC(C)(C)[C@@H](O)[C@@H](Cc1ccc(Cl)cc1)n1cncn1`, which outcome is on record?
**A.** inactive

**Q.** With `COC(=O)CSc1cc(N=c2sc(=O)n3n2CCCC3)c(F)cc1Cl` as the compound, how does the outcome read?
**A.** inactive

**Q.** Which outcome does the source give for `CCCCC(CC)COC(=O)c1ccccc1C(=O)O` (stereo not given) here?
**A.** inactive

**Q.** With `OB(O)O` as the compound, how does the outcome read?
**A.** inactive

**Q.** With `O=C(O)c1ccccc1` as the compound, how does the outcome read?
**A.** inactive

**Q.** With `COC(=O)c1ccccc1C(=O)O` as the compound, how does the outcome read?
**A.** inactive

**Q.** With `CCCCCOC(=O)COc1cc(N2C(=O)C3=C(CCCC3)C2=O)c(F)cc1Cl` as the compound, how does the outcome read?
**A.** inactive

**Q.** For `CCOC(=O)C(C)Oc1ccc(Oc2nc3ccc(Cl)cc3o2)cc1` (stereo not given), which outcome is on record?
**A.** inactive

**Q.** For `CC(=O)[C@H]1CC[C@H]2[C@@H]3CCC4=CC(=O)CC[C@]4(C)[C@H]3CC[C@]12C`, which outcome is on record?
**A.** inactive

**Q.** For `CCCCOC(=O)C(C)Oc1ccc(Oc2ccc(C(F)(F)F)cn2)cc1` (stereo not given), which outcome is on record?
**A.** inactive

**Q.** With `CN(C)C(=O)Nc1ccc(Cl)c(Cl)c1` as the compound, how does the outcome read?
**A.** inactive

**Q.** Which outcome does the source give for `S=C(S)NCCNC(=S)S.[Mn+2].[S-]C([S-])=NCCN=C([S-])[S-].[Zn+2]` here?
**A.** inactive

**Q.** With `Cc1nn(C)c(Oc2ccccc2)c1C=NOCc1ccc(C(=O)OC(C)(C)C)cc1` as the compound, how does the outcome read?
**A.** inactive

**Q.** For `O=C(c1ccccc1)C1CCCCC1`, which outcome is on record?
**A.** inactive

**Q.** For `CCOC(=O)COc1cc(-n2ncc(C(F)(F)F)c(C)c2=O)c(F)cc1Cl`, which outcome is on record?
**A.** inactive

**Q.** For `COCCO`, which outcome is on record?
**A.** inactive

**Q.** For `CCCCOCCOCCOCc1cc2c(cc1CCC)OCO2`, which outcome is on record?
**A.** inactive

**Q.** Which outcome does the source give for `C[C@]12CC[C@@H]3c4ccc(O)cc4C[C@@H](CCCCCCCCCS(=O)CCCC(F)(F)C(F)(F)F)[C@H]3[C@@H]1CC[C@@H]2O` (stereo not given in full) here?
**A.** inactive

**Q.** With `O=C(Nc1ccc([N+](=O)[O-])cc1Cl)c1cc(Cl)ccc1O` as the compound, how does the outcome read?
**A.** inactive

**Q.** For `CC(=O)S[C@@H]1CC2=CC(=O)CC[C@]2(C)[C@H]2CC[C@@]3(C)[C@@H](CC[C@@]34CCC(=O)O4)[C@H]12`, which outcome is on record?
**A.** inactive

**Q.** Which outcome does the source give for `CC1(C)C(C=C(Cl)Cl)C1C(=O)OCc1cccc(Oc2ccccc2)c1` (stereo not given) here?
**A.** inactive

**Q.** For `CCNc1nc(N)nc(Cl)n1`, which outcome is on record?
**A.** inactive

**Q.** For `CC(C)(c1ccc(O)cc1)c1ccc(O)cc1`, which AC50 is on record?
**A.** 37.5 µM (active)

**Q.** What about the outcome of the same compound?
**A.** inactive

**Q.** For `O=C(O)C1(C(=O)Nc2ccc(Cl)cc2Cl)CC1`, which outcome is on record?
**A.** inactive

**Q.** With `CCSC(=O)N(CC(C)C)CC(C)C` as the compound, how does the outcome read?
**A.** inactive

**Q.** Which outcome does the source give for `C#CCOC(=O)[C@@H](C)Oc1ccc(Oc2ncc(Cl)cc2F)cc1` here?
**A.** inactive
